# Assay results from PubChem BioAssay AID1851 (National Center for Advancing Translational Sciences (NCATS), 2009).
# Several values for one entry are separate records, joined by “and”; a condition that tells them apart may be missing. Equal values may be shown once. In all, about 16,000 compounds went through this assay and about 5,100 (32%) were called active. Another 25% or so got no clear call; they are omitted. The call rests on the fitted dose curve; in most records, active means well fitted curve in the direction sought with a large enough effect; inconclusive means small, poorly fitted or top-dose-only effect, or effect the other way; inactive means no such curve, though single readings can be large or run the other way. Some of the results follow.
# Molecular target: Cytochrome P450 3A4 (Homo sapiens) (UniProt P08684)
# Experiment: Cytochrome panel assay with activity outcomes
# Conditions: recombinant CYP, pro-luciferin dealkylation, luminescence, p450-cyp3a4; series mostly up to 57.1 µM
# On the % scale 0 is the no-effect control and ±100 the full control effect.
# Chain of Cytochrome P450 3A4 (Homo sapiens) (P08684 whole entry, looked up): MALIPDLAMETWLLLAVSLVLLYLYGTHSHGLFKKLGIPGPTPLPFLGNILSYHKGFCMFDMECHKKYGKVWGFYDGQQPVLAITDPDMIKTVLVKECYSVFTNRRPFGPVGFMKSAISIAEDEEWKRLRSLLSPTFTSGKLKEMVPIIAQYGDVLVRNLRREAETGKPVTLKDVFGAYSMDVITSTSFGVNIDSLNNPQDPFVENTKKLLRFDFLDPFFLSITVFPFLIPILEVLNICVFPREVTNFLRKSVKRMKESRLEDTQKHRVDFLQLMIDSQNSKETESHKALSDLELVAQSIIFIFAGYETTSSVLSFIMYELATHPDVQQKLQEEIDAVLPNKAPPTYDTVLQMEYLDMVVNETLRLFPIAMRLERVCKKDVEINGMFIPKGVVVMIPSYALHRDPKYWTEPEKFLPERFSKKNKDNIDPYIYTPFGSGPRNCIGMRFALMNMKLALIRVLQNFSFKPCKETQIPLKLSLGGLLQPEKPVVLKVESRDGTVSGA
SMILES,AC50,"activity, negative = inhibition"
Cc1noc(COc2ccc(OCc3nc(C)no3)cc2)n1,inactive,–
CC(=O)c1ccc(NC(=O)C2CC(c3ccc(F)cc3)=NO2)cc1 (configuration not stated),inactive,–
O=C(c1cc(C(F)(F)F)cc(C(F)(F)F)c1)N1CCC[C@@]2(CCN(c3ccncc3)C2)C1,6.31 µM (active),–
Clc1cnccn1,–,1.91% [at 25.6 µM] (inactive)
O=C(Nc1ccc2c(c1)Cc1ccccc1-2)[C@@H]1[C@H](C(=O)O)[C@]2(Cl)C(Cl)=C(Cl)[C@@]1(Cl)C2(Cl)Cl,–,-22% [at 11.4 µM] (inactive)
O=C(O)CCC(=O)Nc1ccc2ccccc2c1,–,-3.97% [at 11.4 µM] (inactive)
COc1ccc2[nH]cc(CCNc3cc(-c4ccccc4C(F)(F)F)ncn3)c2c1,5.01 µM (active),–
COc1c(F)c(F)c(C(=O)O)c(Nc2ccc(C)cc2)c1F,inactive,–
COc1cccc([C@H]2Oc3ccc(OC)cc3/C(=N\O[C@@H](C)c3cn([C@H](CO)Cc4ccccc4)nn3)[C@@H]2O)c1,3.16 µM (active) and 3.98 µM (active),–
COCCn1c(=O)c(-c2ccc(OC)cc2)nc2cnc(N3CCNCC3)nc21,15.8 µM (active),–
COc1ccc(C(=O)[C@H](Br)[C@H](Br)C(=O)O)cc1,–,3.56% [at 11.4 µM] (inactive)
O=C(O)c1ccc(/C=N\N=C2c3ccccc3-c3ccccc32)cc1,–,-15.1% [at 11.4 µM] (inactive)
CCOC(=O)CSCC(NC(=O)OC(C)(C)C)C(=O)OCC (configuration not stated),inactive,–
CCNc1ncc2nc(-c3ccc(OC)cc3)c(=O)n(Cc3ccc(F)cc3)c2n1,inactive,–
CS(=O)(=O)Nc1cccc(-c2cncnc2-n2ccnc2)c1,7.94 µM (active),–
CCNc1ncc2nc(-c3cccs3)c(=O)n(Cc3cccs3)c2n1,6.31 µM (active),–
O=C(c1ccncc1)N1CCC[C@@]2(CCN(Cc3ccccc3)C2)C1,15.8 µM (active),–
COc1cccc(/C=N/NC(=O)c2nc(-c3ccccc3)cc(-c3ccccc3)n2)c1,inactive,–
N#CCCn1c(=O)c(-c2ccccc2)nc2cnc(Oc3cccc(Cl)c3)nc21,inactive,–
CN(C)/N=N\c1nc[nH]c1C(N)=O,inactive,–
O=C(c1cc(C(F)(F)F)cc(C(F)(F)F)c1)N1CCC[C@@]2(CCN(c3ncccn3)C2)C1,10 µM (active),–
O=C(Nc1ccc2c(c1)OCCO2)c1cccc2nc3ccccc3nc12,11.2 µM (active),–

SMILES,AC50,"activity, negative = inhibition"
O=C(O)c1ccc(C(=O)c2ccccc2)c(C(=O)O)c1,–,-42.2% [at 11.4 µM] (inactive)
CC(=O)N(O)CCCCCNC(=O)CCC(=O)N(O)CCCCCNC(=O)CCC(=O)N(O)CCCCCN,inactive,–
O=C(O)[C@@H](O)[C@@H](O)[C@@H](O)[C@@H](O)c1nc2ccccc2s1,–,-23.6% [at 11.4 µM] (inactive)
O=C(O)[C@H]1C[C@@H](CP(=O)(O)O)CCN1,inactive,–
CCNC(=S)N1CC(C)OC(C)C1 (configuration not stated),inactive,–
CCCCCCCCC(=O)NCc1cc(OC)c(O)cc1I,3.16 µM (active),–
c1ccc(-c2nc(NCCCn3ccnc3)c3oc4ccccc4c3n2)cc1,1 µM (active),–
CCCC[C@@H]1C[C@H]1C(NC(=O)c1cccnc1)c1ccc(Cl)cc1 (some centres not stated),0.0794 µM (active),–
Cc1cccc(Nc2ccccc2C(=O)OCC(=O)NCc2ccco2)c1C,15.8 µM (active),–
Cc1ccc(C(=O)NNC(=O)CSc2nnc(-c3ccncc3)n2-c2ccc(C)cc2)cc1,3.16 µM (active),–
C/C(=N\OC(=O)NC1CCCCC1)c1sc(-c2ccccc2)nc1C,15.8 µM (active),–
COCCCNC(=O)CN(c1ccc(OC)cc1)S(=O)(=O)c1ccc(NC(C)=O)cc1,12.6 µM (active),–
CCN(CC)S(=O)(=O)c1ccc2c(c1)nc(SCC(=O)N1CCOCC1)n2-c1ccccc1OC,3.98 µM (active),–
COc1cc(OC)cc(C(=O)NC(=S)Nc2ccc(Cl)c(C(=O)O)c2)c1,inactive,–
CN(C)CCNC(=O)C(C(=O)c1ccc(F)cc1)n1ccccc1=O (configuration not stated),inactive,–
COc1ccccc1-c1nnc(SCc2nc3ccccc3s2)n1C,17.8 µM (active),–
Cc1nc2cnc(N3CCN(C)CC3)nc2n(-c2ccccc2)c1=O,inactive,–
O=C(Nc1cccc2ccccc12)c1ccccc1,3.16 µM (active),–
CN(C)c1ncc2ncc(=O)n(CCc3ccccc3)c2n1,inactive,–
CC1=C(\C=C/C(C)=C/C=C\C(C)=C\C(=O)O)C(C)(C)CCC1,inactive,–
C=CCOc1cccc(/C=N/NC(=O)C(=O)NCc2ccco2)c1,inactive,–
CCOC(=O)c1ccccc1NC(=O)CSc1cccc[n+]1[O-],inactive,–

SMILES,AC50,"activity, negative = inhibition"
COc1ccc(C[C@@](C)(N)C(=O)O)cc1OC,–,-53.3% [at 25.6 µM] (inactive)
C[C@]12CC3CC(N)(C1)C[C@@](C)(C3)C2,inactive,–
COc1ccc(C2c3c(ncn(CCN4CCOCC4)c3=N)Oc3ccc4ccccc4c32)cc1OC (configuration not stated),3.16 µM (active),–
O=C1c2ccccc2-c2ccc(NC(=O)[C@H]3CCCC[C@@H]3C(=O)O)cc21,–,-29% [at 11.4 µM] (inactive)
N#Cc1cc2nc(O)c(O)nc2cc1[N+](=O)[O-],inactive,–
COCCN1CN=C(Nc2nc3ccccc3o2)NC1,inactive,–
Cc1noc(C)c1-c1ccc2ncnc(NCc3cccs3)c2c1,10 µM (active),–
COc1ccccc1NC(=O)CN1CCC(C(=O)c2ccc(F)cc2)CC1,–,-1.8% [at 2.29 µM] (inactive)
COc1ccc2[nH]cc(CCNc3ncncc3-c3ccc(C(=O)N(C)C)cc3)c2c1,1 µM (active),–
Cc1ccc(C(=O)N(CN2CCCC2=O)c2ccccc2)cc1C,12.6 µM (active),–
Cc1nc(-c2c(C(F)(F)F)noc2-c2ccc(O)cc2O)cs1,0.501 µM (active),–
CN(C1CCCCC1)S(=O)(=O)c1ccc(NC(=S)NC(=O)c2cccs2)cc1,3.98 µM (active),–
CCCCC1CC(/C(C)=N/NC(N)=O)OC1=O (configuration not stated),inactive,–
Cc1nn(-c2ccc(F)cc2)c(C)c1NS(=O)(=O)c1ccc2ccccc2c1,4.47 µM (active),–
O=C(O)c1ccc(SSc2ccc(C(=O)O)cn2)nc1,–,-8.92% [at 11.4 µM] (inactive)
NC(N)=NN=Cc1c(Cl)cccc1Cl,inactive,–
Cc1noc(C)c1-c1cc(N2CCN(C)CC2)ncn1,inactive,–
COc1ccc(OCc2nnc(SCC(=O)O)n2N)cc1,inactive,–
O=C1Nc2ccccc2C1=Nc1cccc2ncccc12,–,-14.3% [at 11.4 µM] (inactive)
CC(=O)N1CCC2(CC1)CN(c1ccccc1)C2,inactive,–
NC(=O)Nc1n[nH]c(-c2ccccc2)n1,–,-3.37% [at 11.4 µM] (inactive)
Cc1cc(C)cc(N(CC(=O)NCCSc2ccccn2)S(=O)(=O)c2ccccc2)c1,3.98 µM (active),–

SMILES,AC50,"activity, negative = inhibition"
O=C(NC1CCCCC1)C(Cc1ccccc1)N1C(=O)C2C3CCC(C3)C2C1=O (configuration not stated),8.91 µM (active),–
Cc1cc(C)c(O)c(Cc2cccc(Cc3cc(C)cc(C)c3O)c2O)c1,–,6.11% [at 11.4 µM] (inactive)
CC12CCC(C(=O)O)(C/C1=N\O)C2(C)C (configuration not stated),inactive,–
Cc1ccccc1Cn1cc(NC(=O)CSc2nc3c(c(C(F)(F)F)n2)CCc2ccccc2-3)cn1,5.01 µM (active),–
CSCCC(NC=C1C(=O)OC(C)(C)OC1=O)C(=O)O (configuration not stated),inactive,–
COc1ccc(-c2ccc3c(n2)CCCN3C[C@H](O)CN2CCCc3nc(C)c(C)cc32)cc1,–,-46.4% [at 11.4 µM] (inactive)
COc1ccc(Br)cc1/C=C/C(=O)Nc1c(C)cccc1C,4.47 µM (active),–
O=C(CP(=O)(c1ccccc1)c1ccccc1)Nn1cnnc1,inactive,–
C#CCOCCCC(=O)O,–,0.116% [at 11.4 µM] (inactive)
CON1C(=O)C(=O)N(OC)C(C)(C)C1C (configuration not stated),inactive,–
CN(C)CCN1C(=O)C(O)=C(C(=O)c2cc3ccccc3o2)C1c1cccc(Br)c1 (configuration not stated),–,27.7% [at 2.29 µM] (inactive)
COc1cc(OC)cc(C(=O)Nc2ccccc2C(=O)N2CCCC2)c1,–,-8.41% [at 2.29 µM] (inactive)
Cc1noc(NC(=O)Nc2ccccc2F)c1C#N,–,-12.9% [at 11.4 µM] (inactive)
OC[C@@H]1O[C@@H](n2cnc3c(NC4CCCC4)ncnc32)[C@H](O)[C@H]1O,inactive,–
COC(=O)C1CC1C(NC(=O)[C@H]1CCCCN1)c1ccccc1 (some centres not stated),10 µM (active),–
CN(C)CCNC(=O)C1CCCNC1=O (configuration not stated),inactive,–
CCn1c(-c2ccccc2Cl)nn(CC(=O)Nc2ccc(OC)cc2)c1=S,5.01 µM (active),–
CCOC(=O)C(C(=O)NCc1ccc(C)cc1)c1ncc(C(F)(F)F)cc1Cl (configuration not stated),1.26 µM (active),–
COc1cc2c(cc1OC)C(C(=O)Nc1ccccn1)C(c1cccnc1)N(C)C2=O (configuration not stated),–,-22% [at 11.4 µM] (inactive)
COc1ccc(CCNC(=O)CCN2C(=O)C(C)Oc3ccc(C)cc32)cc1OC (configuration not stated),1.78 µM (active),–
COc1ccc(NC(=O)COc2ccc(CNCCCN3CCOCC3)cc2OC)cc1,inactive,–
